HCT116 PTEN-null: PTEN-deleted cell growth suppression; HCT116 PTEN-null viability, CellTiter-Glo, 60 h; stronger effect = lower value; viability, % at 10 µM; 1.2% of 140,000 active;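 active = viability at or below a set limit, 4 SD under the median of all tested compounds, cut at about 3.7% in these data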;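 also: PTEN knockout HCT116 line with beta catenin targeted HCT116 as companion control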
Autophagy mod: alters autophagy in cells; 0.98% of 190,000 active; AID 463193; MEF GFP-LC3 puncta imaging; test concentration mostly 10 µM; calls only at 10 µM (by protocol);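 active = percentage of spot-positive cells more than 3 SD above its plate mean, without a fluorescence outlier flag or 80% toxicity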
L major viab: Leishmania major promastigote growth inhibition. Leishmania major promastigotes, resazurin fluorescence viability. inhibition, % at 10 µM. 9% of 200,000 active; in the data active = inhibition above about 50%;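 also: promastigotes grown with compound for 44 hours at 28 °C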
Ins promoter up: MIN6 insulin promoter up-regulation; MIN6 insulin promoter-GFP reporter, high-content imaging; stronger effect = higher value; z-score at 5 µM; AID 1625; 0.3% of 190,000 active;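 active = z-score above 3 at 5 µM with at least 500 cells counted in the well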
Insulin prom inh: TRM-6 insulin promoter activity inhibition; TRM-6 cells (human fetal islet line), insulin promoter-eGFP reporter, imaging; reporter expression induced with tamoxifen; inhibition, % at 2 µM; 0.9% of 130,000 active; AID 1273;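 active = inhibition above the mean plus 3 SD, with well images judged a real hit on visual review, cut at about 60% in these data, passing the limit was not always enough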
bCat KO growth: beta-catenin-lacking colon tumor cell growth suppression; HCT116 beta-catenin knockout viability, CellTiter-Glo, 60 h; stronger effect = lower value; AID 818; viability, % at 10 µM; 1.5% of 140,000 active;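 active = viability at or under a set limit, the compound median less 4 SD, cut at about 6% in these data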
A number is an active result; – = inactive; ? = inconclusive; · = no result shown; + = active, no number. Only some compounds are listed: those with a hit (about 9.6% of all), similar ones and a draw of the others.

SMILES | HCT116 PTEN-null | Autophagy mod | L major viab | Ins promoter up | Insulin prom inh | bCat KO growth
Cc1csc(NC(=O)c2ccc(S(=O)(=O)N(C)c3ccccc3)cc2)n1 | – | – | 98 | – | – | –
O=C(c1ccco1)N1CCN(c2nc3ccccc3n3nnnc23)CC1 | – | – | – | – | · | –
Cc1cccc(C)c1NC(=O)CSc1nc(-c2ccco2)cc(C(F)(F)F)n1 | – | – | – | · | – | –
Clc1ccc(OCCCCCN2CCCC2)c(Br)c1 | – | – | 98 | – | – | –
CC(=O)NCCC(=O)N1CCCC(CNC(=O)c2ccc(-c3ccccc3)cc2)C1 (stereo unspecified) | · | – | – | · | · | ·
C=CCC(C)(NCc1ccccc1)c1ccc(C)cc1 (stereo unspecified) | – | – | 69 | – | – | –
Nc1cccc2c1C(=O)N(CC(=O)NC13CC4CC(CC(C4)C1)C3)C2=O | · | – | – | – | · | ·
COc1ccccc1NC(=O)Cn1nnc(-c2ccccc2NC(=O)c2cc3ccccc3oc2=O)n1 | – | – | 100.5 | – | · | –
CCOc1ccc2[nH]c(=O)c(CN(CCO)C(c3nnnn3C3CCCCC3)C(C)C)cc2c1 (stereo unspecified) | – | – | 68.6 | – | – | –
CC(C)(C)S(=O)(=O)c1cnc2c(S(=O)(=O)c3ccccc3)cnn2c1N | · | – | – | – | · | ·
O=C(O)CCC(=O)N(Cc1cccnc1)Cc1cccc(F)c1 | – | – | – | – | – | –
Cc1ccccc1OCCOC(=O)c1nc2nccc(C)n2n1 | · | – | – | – | – | ·
COc1ccc(C(=O)NCC(c2cccnc2)N2CCN(c3ccccc3OC)CC2)cc1OC (stereo unspecified) | – | – | 74 | – | · | –
Cn1c(SCC(=O)Nc2ccc3c(c2)OCO3)nnc1-c1cnccn1 | – | – | – | – | – | –
O=C(Cn1c(=O)oc2cc(S(=O)(=O)N3CCc4ccccc43)ccc21)N1CCCCC1 | – | – | 97.5 | – | · | –
CCN(Cc1ccccc1)C(=O)C1CCN(Cc2ccc(SC)cc2)CC1 | · | – | 87.6 | – | – | ·
O=[N+]([O-])c1ccc(N=NN(CCO)CCO)cc1 | – | – | – | – | – | –
CN1CCN(/N=C/c2ccc(Cl)c(Cl)c2)CC1 | – | – | 97 | – | · | –
COc1ccc(NC(=O)CN(C2CCCCC2)S(C)(=O)=O)cc1Cl | – | – | – | · | – | –
N=c1c2c(ncn1Cc1ccco1)Oc1c(ccc3ccccc13)C2c1ccccc1 (stereo unspecified) | 1.6 | – | 57 | – | – | 1.3
Cc1ccc(S(=O)(=O)N(C)CCCC(=O)N2CCOCC2)cc1 | – | – | – | – | · | –
CN(C)CCOc1ccc2c(c1)Sc1ccccc1CC2=O | – | – | 100.2 | – | – | –
Cc1ccc2c(c1)c1c3n2CCN=C3CCC1 | – | – | – | – | – | –
Cc1ccc(N2CC(C(=O)Nc3nccs3)CC2=O)cc1Cl (stereo unspecified) | – | + | – | · | · | –
O=C(/C=C/c1ccc(-c2ccccc2)o1)c1ccccc1 | – | – | – | – | – | –
SMILES | HCT116 PTEN-null | Autophagy mod | L major viab | Ins promoter up | Insulin prom inh | bCat KO growth
CCOC(=O)C1(Cc2ccccc2)CCN(Cc2ccc(C3CCCCO3)s2)CC1 (stereo unspecified) | · | · | · | – | · | ·
COCCCNC(=O)c1c[nH]c2ccc(S(=O)(=O)N3CCC4(CC3)OCCO4)cc2c1=O | · | – | – | – | · | ·
COc1ccc(NC(=O)Nc2nc3c(s2)CCCC3)cc1 | – | – | 53.5 | – | – | –
COC(=O)c1ccc2c(=O)[nH]c(CSc3nc(-c4ccc(F)cc4)cs3)nc2c1 | – | – | – | – | – | –
CCN1C(=O)N[C@@H](c2ccc(Br)cc2)C(C(=O)OC)=C1C | – | – | – | – | 65.0 | –
CC1CN(S(=O)(=O)c2ccc(C(=O)Nc3nnc(-c4ccccn4)o3)cc2)CC(C)O1 (stereo unspecified) | · | – | – | · | – | ·
COc1cc(/C=C2/NC(=O)N(CC(=O)Nc3ccc(C)cc3)C2=O)ccc1Oc1ccc([N+](=O)[O-])cn1 | · | – | – | – | · | ·
CN(C)C(/C=C/Nc1ccc(Br)cc1)=C(C#N)C#N | · | – | – | – | · | ·
Cc1ccc2c(c1)N(CC(=O)NCCc1c[nH]c3ccccc13)C(=O)CO2 | – | – | 53 | – | · | –
Cc1ccc(C(=O)N2CCN(c3ccc([N+](=O)[O-])c(NCc4cccnc4)c3)CC2)cc1 | – | – | 56.6 | – | · | –
C#CCSc1[nH]c(=O)cc(C)c1C#N | · | – | – | · | – | ·
c1ccc2c(-c3[nH]ncc3CNCCCn3ncc4ccccc43)cccc2c1 | · | – | 77 | – | · | ·
OCCN1C[C@H](O)[C@@H](O)[C@H](O)[C@H]1CO | · | · | · | – | · | ·
O=C(CSc1nnc(-c2ccc(Br)cc2)n1CCc1ccccc1)NC1CCS(=O)(=O)C1 (stereo unspecified) | – | – | – | – | · | –
COCCn1c(N)c(C(=O)NCc2cccs2)c2nc3ccccc3nc21 | – | – | – | – | – | –
COc1ccc(NCc2nc3ccccc3n2CCOc2ccccc2)cc1 | – | – | 87 | – | – | –
CN(C)c1cccc(C(=O)OCCNC(=O)c2cccc(S(=O)(=O)N3CCOCC3)c2)c1 | · | · | · | – | · | ·
Cc1ccc2oc(Nc3nc(-c4ccccc4)cc(=O)[nH]3)nc2c1 | · | – | 98 | – | · | ·
CCOC(=O)c1cc2c(=O)n3cccc(C)c3nc2n(C)c1=N | – | – | 97.7 | – | – | –
CCN(CC)CCN(C(=O)c1ccccc1OC)c1nc2ccc(F)cc2s1 | · | – | – | – | – | ·
CCCNC(=O)c1sc2c(c1C(=O)Nc1ccccn1)CCCC2 | · | + | – | – | – | ·
C/C(=N/NC(=O)c1cn(-c2cccc(C)n2)cn1)c1ccc(C)cc1 | – | – | 77 | – | – | –
COc1ccc(NCc2nn(CC(=O)c3ccc(Br)cc3)c3[n+]2CCCCC3)cc1 | · | – | – | – | – | ·
CCOc1ccc(N(C(=O)c2ccccc2Cl)C2=NC(C)(C)CS2)cc1 | · | – | 62 | – | · | ·
CCOC(=O)c1sc2nc3c(SCCC(=O)O)cc(C(=O)c4cc(OC)ccc4O)cn3c(=O)c2c1C | · | – | – | – | · | ·
SMILES | HCT116 PTEN-null | Autophagy mod | L major viab | Ins promoter up | Insulin prom inh | bCat KO growth
Cc1cccc2cc(CN(CCN(C)C)C(=S)NCc3ccco3)c(=O)[nH]c12 | – | – | – | – | · | –
Cc1ccc(CNc2ccc3c(c2)ncn3C)cc1 | – | – | 60 | · | – | –
CCCNC(=O)COC(=O)CCC(=O)c1cccs1 | – | – | 57 | – | – | –
COc1ccc(-n2c(-c3ccc(Br)cc3)c[n+]3c2CCCCC3)cc1 | · | – | 100 | ? | – | ·
COc1cc(CC(=O)Nc2ccc3nc(C)sc3c2)cc(OC)c1OC | – | – | – | – | – | –
CCOc1nc(Nc2ccc(F)cc2)nc(N2CCN(c3ccc(OC)cc3)CC2)n1 | – | – | 70.3 | – | – | –
CCOC(=O)C1(CCc2ccccc2)CCN(Cc2cnc(N(C)C)s2)CC1 | · | – | – | · | · | ·
c1cncc(-c2nc(NCc3ccco3)c3ccccc3n2)c1 | – | – | 77 | – | – | –
COc1ccc(-c2cc(=O)[nH][nH]2)cc1OC | – | – | 84 | – | – | –
CCc1ccc(/C=c2\s/c(=C\C(=O)C(C)(C)C)[nH]c2=O)cc1 | – | – | – | – | – | –
COc1ccc(S(=O)(=O)Nc2ccccc2C(=O)NC(C)(C)C)cc1OC | – | – | – | – | · | –

Assay outcomes (PubChem)
